Consider 85 molecules from PubChem BioAssay AID1346378 (National Center for Advancing Translational Sciences (NCATS), 2018).

In all, about 420,000 compounds went through this assay and about 540 (0.13%) were called active. The entries come from a sample that favours actives as a whole. A number with no mark means an inactive call. Cut-off read from the data, not from the text of the source: active = activity change below about -50%; inconclusive = mostly about -30% to -49%; inactive = weaker than that.

Sequence of Phosphatidylinositol 4-kinase type 2-alpha (Homo sapiens) (Q9BTU6 whole entry, looked up): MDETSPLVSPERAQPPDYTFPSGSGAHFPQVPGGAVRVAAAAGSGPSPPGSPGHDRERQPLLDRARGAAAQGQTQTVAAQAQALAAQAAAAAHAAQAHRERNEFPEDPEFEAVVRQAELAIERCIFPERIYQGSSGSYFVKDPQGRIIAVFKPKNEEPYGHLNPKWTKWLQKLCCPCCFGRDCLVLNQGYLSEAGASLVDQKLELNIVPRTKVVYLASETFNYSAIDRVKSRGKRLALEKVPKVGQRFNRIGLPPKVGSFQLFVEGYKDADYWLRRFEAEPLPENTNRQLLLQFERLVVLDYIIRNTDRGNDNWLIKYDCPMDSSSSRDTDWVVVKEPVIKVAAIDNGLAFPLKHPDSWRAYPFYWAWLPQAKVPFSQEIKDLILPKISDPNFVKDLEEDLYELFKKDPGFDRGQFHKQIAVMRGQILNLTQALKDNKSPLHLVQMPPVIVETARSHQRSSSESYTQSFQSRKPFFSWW

The assay concerns the target Phosphatidylinositol 4-kinase type 2-alpha (Homo sapiens) (UniProt Q9BTU6). Kind of assay: qHTS for small molecular inhibitors of PI4K2A.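 Note: -100% = wells without enzyme as full effect.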 Conditions: purified PI4K2A, ADP-Glo luminescence, 1 h; at 76.9 µM, hits give low values. An excerpt:
The phosphatidylinositol 4-phosphate (PI4P) is emerging as a key regulator of lipid transfer in ER-membrane contact sites. The four different phosphatidylinositol 4-kinase (PI4K) enzymes generate PI4P in different membrane compartments supporting distinct cellular processes many of which are crucial for the maintenance of cellular integrity but also hijacked by intracellular pathogens. The goal of this screening project is to search for small molecular inhibitors of PI4K2A based on a high throughput screening strategy.The ADP-Glo assay was used as a starting point to develop a miniaturized version for HTS applications. To implement the HTS screen, the PI4K ADP-Glotrade mark Kinase assay (Promega, V9102) was miniaturized for the 1536-well format used at NCGC.
For the robotic screening, the ADP-Glo assay using the ADP-Glotrade mark Kinase Assay kit from Promega was miniaturized and optimized on 1536-well white solid bottom plates (Greiner Bio-one). The substrate, 1.2 mM PI, prepared in the assay buffer (40mM Tris pH7.5, 20mM MgCl2, 1mM EGTA, 0.4% Triton X-100, 0.5mM DTT, 0.5mg/ml BSA) and PI4K2A enzyme, diluted also in the assay buffer to 4ug/mL, were dispensed onto the plates in equal volumes (1microl/well), pinned with 23 nL/well tested compounds or control followed by dispensation of 1microl/well 300microM ATP. The plates were incubated for one hour. Then, 2 µL/well of ADP-Glo reagent was added and incubated for 40 minutes. Next, 4microL/well of Kinase Detection Buffer was added to the plates and incubated for additional 40 minutes. All incubation steps were performed at ambient temperature. The resulting luminescence signal was measured on Viewlux plate reader (PerkinElmer). Adenosine, a partial non-specific inhibitor, was used as a positive control at 100microM final concentration to assess the assay's quality and plate-to-plate reproducibility. We also used "no enzyme" control to gauge the assay's maximal potential inhibition (IC100).
In general terms: In qHTS, concentration-response curves come from the screen itself.
Turning to `COc1ccc(OC)c(NC(=O)CSc2nc3ccccc3nc2N2CCCCC2)c1`, the activity change, negative = inhibition is 3.46%. The value for `CCc1ccc(NC(=O)CCS(=O)(=O)c2cc3c(cc2Cl)NC(=O)CO3)cc1` was 0.699%.

On to `COc1ccc(-c2cn3c(n2)sc2cc(C(=O)Nc4ccccc4F)ccc23)cc1`, for which the activity change, negative = inhibition is -4.68%.

Regarding `O=C(C1CC1)N1CCc2cc(Br)cc(S(=O)(=O)N3CCN(c4ccccc4F)CC3)c21`, the activity change, negative = inhibition is -2.46%.

For the molecule `CC1=NN(c2ccc(Cl)c(C(=O)O)c2)C(=O)/C1=C/c1ccc(-c2ccccc2[N+](=O)[O-])o1`, the activity change, negative = inhibition was -58.6% (active).

Consider `CCCn1c(=O)c2[nH]c(-c3ccc(OCC(=O)NCCN)cc3)nc2n(CCC)c1=O`, for which the activity change, negative = inhibition is -1.34%. Then `O=C(NCC(c1cccnc1)N1CCc2ccccc21)c1cccc(C(F)(F)F)c1` (stereo not given), with -0.743%. Then `CCc1ccc(CN(Cc2ccco2)C(=O)COc2ccc(Cl)c(C)c2)cc1`, with -7.93%.

In the case of `O=c1cc(-c2ccccc2)[nH]c2nc(Cl)ccc12`, the activity change, negative = inhibition is 3.68%. The value for `CCN(C(=O)Cn1cc(S(=O)(=O)N2CCN(c3ccccc3F)CC2)c2ccccc2c1=O)c1ccc(C)c(C)c1` was -1.44%; that for `CCOC(=O)c1cc2c(=O)n3ccccc3nc2n(Cc2ccco2)c1=NC(=O)c1ccc(F)cc1` was -8.37%. The value for `CCOCCCn1c(SCC(=O)Nc2ccc(CC)cc2)nc2ccccc2c1=O` was 2.57%; that for `c1ccc(Cc2c(-c3ccco3)nc3c4ccccc4ccn23)cc1` was -13.4%. On to `CCCCCn1c(=O)[nH]c2cc(C(=O)NCCN(C)CCCC)ccc2c1=O`, for which the activity change, negative = inhibition is 3.6%. The value for `CC(C)c1ccc(C2CC(=O)N3CN(C4CCCCC4)CSC3=C2C#N)cc1` (stereo not given) was -15.6%; that for `COC(=O)c1cc(NC(=O)CCS(=O)(=O)c2cc(Br)cc3c2N(C(=O)C2CC2)CC3)cc(C(=O)OC)c1` was 1.45%; that for `C[C@@H]1CCC[C@H](C)N1CCCC(O)(c1ccccc1)c1ccccn1` (stereo not given in full) was -1.64%.

`Nc1ccc2c3c(cccc13)C(=O)NC2=O`: the activity change, negative = inhibition was -1.25%. `CCOc1ccc(NS(=O)(=O)c2ccc(N)cc2)nn1`: the activity change, negative = inhibition was -1.1%. For `CCNC(=O)c1cnn(-c2ccccc2)c1-c1ccccc1`, the activity change, negative = inhibition was 2.38%.

`Cc1ccc(Cc2c(-c3ccco3)nc3ccc(Cl)cn23)cc1`: the activity change, negative = inhibition was -30%. Then `CCC(=O)Nc1ccc2nc(SCC(=O)N3CCc4ccccc43)sc2c1`, with -5.07%; and `CO[C@]1(NC(=O)CSC(F)F)C(=O)N2C(C(=O)O)=C(CSc3nnnn3CCO)CO[C@H]21`, with -0.764%; and `Nc1ccc2nc3c(=O)[nH]c(=S)[nH]c3nc2c1`, with -58.2% (active).

As to `Cc1n[nH]c(=O)nc1N/N=C/c1cccs1`, the activity change, negative = inhibition was -51.8% (active).

In the case of `N#CCCN(C(=O)COC(=O)c1ccc2c(c1)OCCO2)c1ccccc1`, the activity change, negative = inhibition was 3.66%. The value for `O=C(Nc1ccc(Br)cc1)c1ccc(Br)c(S(=O)(=O)NCc2ccccc2)c1` was -0.252%; that for `Cc1nnc(C(=O)NC(C)(C)c2nc(C(=O)NCc3ccc(F)cc3)c(O)c(=O)n2C)o1` was -1.36%. As for `CN(C)c1cc2c(Nc3ccc4c(cnn4Cc4ccccc4)c3)ncnc2cn1`, the activity change, negative = inhibition is -9.09%. Then `CCN(CCCNC(=O)c1ccc(Sc2ccc(C)cc2)c(NC(C)=O)c1)c1cccc(C)c1`, with 2.25%. Then `CC(C)Oc1ccc(/C=N/NC(=O)c2nnn(-c3nonc3N)c2CN(C)C2CCCCC2)cc1`, with -0.0382%. Consider `COc1ccc(-c2cc(=O)oc3cc(OCC(=O)N[C@@H](Cc4c[nH]c5ccccc45)C(=O)O)ccc23)cc1`, for which the activity change, negative = inhibition is -51.9% (active). With `COc1cccc(C(=O)NC(=O)Nc2ccc(-c3cc(C(F)(F)F)nn3-c3ccccc3)cc2)c1`, the activity change, negative = inhibition was -3.82%. Then `CCCCOCCOC(=O)c1cccnc1`, with 0.377%. The value for `CC1(C)O[C@@H]2[C@H](O1)[C@@H](CO)O[C@H]2n1c(N2CCCCC2)nc2c(N)ncnc21` was -54.5% (active).

Regarding `Cc1ccc(Cl)cc1NC(=O)C(C)n1nnc2sc(-c3ccccc3)cc2c1=O` (stereo not given), the activity change, negative = inhibition is 3.33%. Then `CCCn1c2ccccc2c2cnn(CC(=O)N(CC)c3cc(C)ccc3C)c(=O)c21`, with -0.786%; and `CC(C)Sc1oc(-c2cccs2)nc1S(=O)(=O)c1ccc(Cl)cc1`, with 2.5%. On to `Cc1nonc1C(=O)N/N=C/c1ccc(O)cc1`, for which the activity change, negative = inhibition is -107% (active). The value for `COc1cc(C(=O)OC2CCOC2=O)c([N+](=O)[O-])cc1OC` (stereo not given) was 0.815%. For `Cc1ccc(CCNC(=O)c2ccc3c(c2)N(Cc2cc(C)ccc2C)C(=O)c2ccccc2S3=O)cc1` (stereo not given), the activity change, negative = inhibition was 3.89%. Then `COCCCN1CCC(NC(=O)c2cc(Cl)c(N)c3c2OCC3)CC1`, with -0.718%.

`Cc1[nH][nH]c(=O)c1C(c1ccc2c(c1)OCO2)c1c(C)[nH][nH]c1=O`: the activity change, negative = inhibition is -66.9% (active). Then `O=C(OCCN1CCOCC1)c1cccnc1Nc1cccc(C(F)(F)F)c1`, with 1.58%; and `Cc1oc2ncnc(N3CCOCC3)c2c1C(=O)NCCc1ccccc1`, with 5.54%. Then `Cc1ccc(-n2nc(C)c(C(=O)O)c2-n2cccc2)cc1`, with 3.8%; and `Cc1ccccc1NC(=O)c1cc2c([nH]c1=O)CC(C)(C)CC2=O`, with -0.508%; and `CSc1ccccc1-c1nnc(NC(=O)c2ccc3c(c2)OCCO3)o1`, with 3.71%.

For `CC(C)(C)OC(=O)N1CCC(c2c(C(=O)Nc3ccc4c(c3)OCO4)cnn2-c2ccccc2)CC1`, the activity change, negative = inhibition is -3.37%. The value for `COC(=O)c1ccccc1NC(=O)c1cc(-c2ccccc2O)no1` was -2.41%; that for `CCS(=O)(=O)N1CCc2cc(C(=O)NCc3ccc(OC)cc3)ccc21` was -0.384%; that for `CCN1CCN(C(=O)N[C@@H](C(=O)N[C@@H]2C(=O)N3[C@@H]2SC(C)(C)[C@H]3C(=O)O)c2ccccc2)C(=O)C1=O` was 2.58%. Then `CCc1ccc2ncc3c(-c4ccc(C)cc4)nn(CC(=O)NCc4ccccc4)c3c2c1`, with 8.2%; and `COc1ccc(/C=C/c2nc(C#N)c(NCc3ccc(F)cc3)o2)cc1OC`, with 3.37%; and `C=CC(=O)Nc1ccc(Nc2ccnc(Nc3ccc(N4CCN(C)CC4)cc3)n2)cc1`, with -9.48%. Then `CCc1ccccc1NC(=O)Cc1ccc(NC(=O)N2CCCCc3ccccc32)cc1`, with -0.392%. In the case of `CCOc1ccc(NC(=O)Cn2c(C)ccc(C#N)c2=O)cc1`, the activity change, negative = inhibition was 1.57%. The value for `Nc1[nH][nH]c(=O)c1N=Nc1ccc2c(c1)OCO2` was -6.7%; that for `CCc1ccc(NC(=O)c2cc(S(=O)(=O)NC3CCCCCC3)ccc2F)cc1` was 1.04%; that for `Cn1c(-c2ccco2)nc2cc3ccccc3cc21` was -59.4% (active). Then `CC(=O)c1c(C)n(S(=O)(=O)c2ccc(Cl)cc2)c2ccc(NS(=O)(=O)c3ccc(Cl)cc3)cc12`, with 2.95%; and `COc1cccc(C(=O)Nc2ccc(-c3cc(C(F)(F)F)nn3-c3ccccc3)cc2)c1`, with 4.36%.

For the molecule `O=C(Nc1c(C(=O)N2CCN(c3ccc(F)cc3)CC2)oc2ccccc12)c1ccco1`, the activity change, negative = inhibition is -1.83%. Then `CCOc1ccccc1NC(=O)CN1CCN(S(=O)(=O)c2ccc(Br)cc2)CC1`, with -3.13%. Then `O=C(Cn1c(=O)n(Cc2cccs2)c(=O)c2cccnc21)Nc1ccc(F)cc1`, with -2.3%; and `CC(C)(C)c1ccc(OCC(=O)N2CCC(c3nc4ccccc4s3)CC2)cc1`, with -3.91%; and `Cc1ccc(NC(=O)Cn2cnc3nc4c(cc3c2=O)CCCC4)cc1Cl`, with 2.6%. The value for `CCOC(=O)c1c(C)[nH]c(C)c1S(=O)(=O)NCC(=O)NCc1cccc(C)c1` was -4.08%.

As to `O=C(COC(=O)c1ccccc1)c1ccc2c(c1)OCCO2`, the activity change, negative = inhibition is -52.5% (active).

As to `CCCCOc1ccc(CNC(=O)c2ccc3c(c2)N(C)C(=O)C2CCCCN32)cc1` (stereo not given), the activity change, negative = inhibition is 1.06%.

Take `OCC1OC(n2cnc3c(N4CCCC4)ncnc32)C(O)C1O` (stereo not given): the activity change, negative = inhibition was -0.936%. The value for `Cc1cccc(C)c1NC(=O)c1ccc(N)cc1` was 2.75%; that for `CCC(C)NC(=O)Cn1c(=O)n(-c2ccc(Cl)cc2)c(=O)c2c3c(sc21)CCCC3` (stereo not given) was -10.3%; that for `CCCn1ccc2c(OCC(=O)NCc3ccc(F)cc3)cccc2c1=O` was 1.12%. Then `COc1ccc2c(c1)c(C(=O)N/N=C/c1cccs1)c(C)n2C`, with -1.53%; and `CCN1CCN(CCCNC(=O)c2ccc3c(c2)sc2nc(-c4ccc(OC)cc4)cn23)CC1`, with -72.4% (active). Regarding `Cc1ccc(C(=O)NCCSc2c(C)[nH]c3ccccc23)cc1C`, the activity change, negative = inhibition was -0.18%. The value for `COC(=O)c1nc(Cl)c(Cl)nc1N` was 2.02%.

In the case of `CCC(=O)Nc1cccc(-c2nc3cc(C)ccc3o2)c1`, the activity change, negative = inhibition was -9.07%. The value for `O=C(c1ccc2c(c1)N(Cc1ccccc1)C(=O)c1ccccc1S2(=O)=O)N1CCC(Cc2ccccc2)CC1` was -3.09%; that for `CNC(=O)c1ccc(-c2nc(CN3CCc4ccccc43)c(C)o2)cc1` was 2.42%; that for `COC(=O)c1cc(Cl)c(NC(C)=O)cc1OC` was -2.22%. Consider `CCOC(=O)c1ccc(-c2ccc(/C=C(\C#N)C(=O)Nc3ccc(OCC)cc3)o2)cc1`, for which the activity change, negative = inhibition is -0.67%. The value for `N#Cc1c(N2CCCCC2)nc(N)c2c(N)nc(SCC(=O)O)cc12` was -59.8% (active); that for `CCOc1cc(-c2nnc(SCC(=O)NC3CCCC3)nc2-c2ccc(OC)c(OCC)c2)ccc1OC` was 1.43%.
